Records with an inconclusive call do not appear. Activity calls are given as the source filed them. Unless noted, calls come from the whole dose curve; as a rule, active = well fitted curve in the direction sought with a large enough effect in the repeat runs; inconclusive = weak or mixed curves; inactive = no such curve, though single readings can be large; an effect the other way counts as inactive or inconclusive.
Columns and labels:
[1] = qHTS assay for small molecule agonists of the p53 signaling pathway (AID 651631; calls by dose curve; note: nearly all actives have a fitted effect of over 15% in size; note: potency is the fitted concentration of half-maximal effect)
Procedure, shortened: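 Agonist mode screen using a stably integrated beta-lactamase gene under p53 response elements in HCT-116 cells. Compound exposure lasts 16 h at 37 °C; fluorescence intensity is measured following 2 h FRET substrate loading.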

[2] = qHTS assay for small molecules that induce genotoxicity in human embryonic kidney cells expressing luciferase-tagged ATAD5 (AID 651632); note: nearly all actives have a fitted effect of over 15% in size
Procedure, shortened: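 Luminescence read-out: after 16 hr compound exposure at 37C, ATAD5-luciferase HEK293T cells received Amplite, 30 min RT, then CCD imaging. A rise in signal marks genotoxic stress.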

[3] = qHTS assay for small molecule agonists of the p53 signaling pathway - cell viability (AID 651633; calls by dose curve;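 note: p53RE-bla HCT reporter cells with a stable beta-lactamase p53 reporter; series mostly up to about 83 µM; nearly all actives have a fitted effect of over 30% in size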)
Procedure, shortened: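 Viability counter-read: CellTiter-Glo luminescence (30 min, room temperature) in the same p53RE-bla plates. These plates had been exposed to compounds for 16 h at 37 C.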

[4] = qHTS assay for small molecules that induce genotoxicity in human embryonic kidney cells expressing luciferase-tagged ATAD5 - cell viability (AID 651634; calls by dose curve; note: nearly all actives have a fitted effect of over 25% in size)
Procedure, shortened: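 HEK293T ATAD5-luc cells, 2,000/well; compound 15.5 hr, 37C/5% CO2; CellTiter-Fluor 30 min, 37C; fluorescence read.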

[5] = qHTS assay for small molecule disruptors of the mitochondrial membrane potential - cell viability (AID 720634; calls by dose curve; note: nearly all actives have a fitted effect of over 20% in size; note: potency is the fitted concentration of half-maximal effect)
Procedure, shortened: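 Luminescence from CellTiter-Glo (ATP content) gave viability in HepG2 cells, read in the same wells as the MMP dye assay after 1 hr compound exposure at 37 C.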

[6] = qHTS assay to test for compound auto fluorescence at 590 nm (red) in HepG2 cells (AID 720674)
Procedure, shortened: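 1 hr compound incubation on HepG2 cells, 37 C, 5% CO2; plate read ex 540 nm / em 590 nm; intensities reported as Rose Bengal sodium equivalents.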

[7] = qHTS assay to test for compound auto fluorescence at 535 nm (green) in HepG2 cells (AID 720675)
[8] = qHTS assay to test for compound auto fluorescence at 460 nm (blue) in HEK293 cells (AID 720678); note: potency is the fitted concentration of half-maximal effect
Procedure, shortened: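 Auto fluorescence in the blue band was quantified as triamterene equivalency. HEK293 cells were seeded at 2,000/well, dosed after a 4-5 hr attachment, and kept overnight at 37C before the 405/460 nm reading.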

[9] = qHTS assay to test for compound auto fluorescence at 590 nm (red) in HEK293 cells (AID 720679)
Procedure, shortened: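 Autofluorescence equivalency to Rose Bengal sodium, 540/590nm, in HEK293 cells exposed overnight to 23 nL compound per well.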

[10] = qHTS assay to test for compound auto fluorescence at 535 nm (green) in HEK293 cells (AID 720680)
[11] = qHTS assay to test for compound auto fluorescence at 460 nm (blue) in HEK293 cell free culture (AID 720681)
Procedure, shortened: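 Blue fluorescence (Ex 405/Em 460 nm, triamterene-equivalent) was read immediately after pin transfer of compound or DMSO into medium (DMEM, 10% FBS) without cells.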

[12] = qHTS assay to test for compound auto fluorescence at 535 nm (green) in HEK293 cell free culture (AID 720682)
Procedure, shortened: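 No cells present: wells hold DMEM supplemented with 10% FBS, into which compound or vehicle is pinned. Green emission is then recorded (485 nm excitation, 535 nm emission) and scaled to fluorescein.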

[13] = qHTS assay to test for compound auto fluorescence at 590 nm (red) in HEK293 cell free culture (AID 720683)
Procedure, shortened: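 Red-channel autofluorescence of compounds in culture medium (DMEM, 10% FBS), no cells, measured at 540/590 nm. Rose Bengal sodium is the reference fluorophore for equivalence.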

[14] = qHTS assay to test for compound auto fluorescence at 590 nm (red) in HepG2 cell free culture (AID 720684)
Procedure, shortened: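 Cell-free; medium MEM + 10% FBS; compound or DMSO added by pintool; read Ex 540/Em 590 nm; Rose Bengal sodium as red reference fluorophore.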

[15] = qHTS assay to test for compound auto fluorescence at 460 nm (blue) in HepG2 cell free culture (AID 720685); note: potency is the fitted concentration of half-maximal effect
Procedure, shortened: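 Cell-free plates of MEM plus 10% FBS received 23 nL compound or DMSO vehicle; blue-channel (405/460 nm) intensity scored against triamterene as reference fluorophore.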

[16] = qHTS assay to test for compound auto fluorescence at 535 nm (green) in HepG2 cell free culture (AID 720686)
[17] = qHTS assay to test for compound auto fluorescence at 460 nm (blue) in HepG2 cells (AID 720687)
Procedure, shortened: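 Blue-channel autofluorescence (Ex/Em 405/460 nm, triamterene-equivalent) was measured after 1 hr compound exposure at 37 C, 5% CO2. Cells were HepG2, plated overnight at 37 C in MEM plus 10% FBS.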

[18] = target: Glucocorticoid receptor (Homo sapiens) (UniProt P04150); assay: qHTS assay to identify small molecule agonists of the glucocorticoid receptor (GR) signaling pathway (AID 720691; active = well fitted activation curve with a large enough effect in the signal ratio in the repeat runs, not every such curve was filed as active; the % refers to the signal ratio)
Procedure, shortened: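 HeLa GR-bla reporter line; cells pre-incubated 4 h, compound in DMSO 18 h at 37 C; LiveBLAzer B/G FRET substrate 2 h RT; fluorescence intensity read-out.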

[19] = qHTS assay for small molecule disruptors of the mitochondrial membrane potential (AID 720635); note: potency is the fitted concentration of half-maximal effect
Procedure, shortened: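 Mitochondrial membrane potential tracked with Mito-MPS dye, red aggregates (ex 540/em 590 nm) against green monomers (ex 490/em 535 nm). Compound treatment 1 hr at 37C, dye 30 min in HepG2.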

[20] = target: Glucocorticoid receptor (Homo sapiens) (UniProt P04150); assay: qHTS assay to identify small molecule antagonists of the glucocorticoid receptor (GR) signaling pathway (AID 720692; active = well fitted inhibition curve with a large enough effect in the signal ratio in the repeat runs, not every such curve was filed as active; the % refers to the signal ratio; note: potency is the fitted concentration of half-maximal effect)
Procedure, shortened: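 Read-out: beta-lactamase FRET substrate fluorescence, 2 h at room temperature, in HeLa cells stably carrying a GRE-driven bla reporter. Compounds were co-incubated with 5 nM dexamethasone agonist (final) for 18 h at 37 C.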

Measured: Potency
Tags give direction and shape of the fitted curve or compound fluorescence and quenching.

Sequence of Glucocorticoid receptor (Homo sapiens) (P04150 whole entry, looked up): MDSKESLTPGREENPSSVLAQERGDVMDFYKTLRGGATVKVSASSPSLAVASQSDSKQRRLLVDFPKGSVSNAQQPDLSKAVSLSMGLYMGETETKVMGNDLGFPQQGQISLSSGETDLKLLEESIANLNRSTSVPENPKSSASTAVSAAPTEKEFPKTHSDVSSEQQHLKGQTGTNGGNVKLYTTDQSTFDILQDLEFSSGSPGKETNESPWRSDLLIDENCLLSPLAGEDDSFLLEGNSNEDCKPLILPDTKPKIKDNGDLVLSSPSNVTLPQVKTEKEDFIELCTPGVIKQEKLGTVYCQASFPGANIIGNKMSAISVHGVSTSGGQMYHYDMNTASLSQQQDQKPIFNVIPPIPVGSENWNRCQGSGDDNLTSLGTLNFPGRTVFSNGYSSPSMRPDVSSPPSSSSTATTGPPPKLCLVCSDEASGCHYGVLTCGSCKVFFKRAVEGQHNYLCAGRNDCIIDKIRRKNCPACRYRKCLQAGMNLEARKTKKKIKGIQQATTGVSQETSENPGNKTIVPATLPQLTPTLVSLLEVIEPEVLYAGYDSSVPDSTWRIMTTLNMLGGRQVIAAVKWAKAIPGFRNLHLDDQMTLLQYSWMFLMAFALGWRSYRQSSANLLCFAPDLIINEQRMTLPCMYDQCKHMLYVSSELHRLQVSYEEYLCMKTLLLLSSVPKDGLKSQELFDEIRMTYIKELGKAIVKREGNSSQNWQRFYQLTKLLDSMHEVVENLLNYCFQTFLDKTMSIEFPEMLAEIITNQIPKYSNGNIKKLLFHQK

FC(Cl)(Cl)Cl
inactive: [1] | [2] | [3] | [4] | [5] | [6] | [7] | [8] | [9] | [10] | [11] | [12] | [13] | [14] | [15] | [16] | [17] | [18]

CN(C)CCc1c[nH]c2cccc(O)c12
inactive: [1] | [2] | [3] | [4] | [5] | [19] | [6] | [7] | [8] | [9] | [10] | [11] | [12] | [13] | [14] | [15] | [16] | [17] | [18] | [20]

ClC(Cl)=C(Cl)Cl
inactive: [1] | [2] | [3] | [4] | [5] | [6] | [7] | [8] | [10] | [11] | [12] | [13] | [14] | [15] | [16] | [17]

CC(C)(C)OO
inactive: [1] | [2] | [3] | [5] | [19] | [6] | [7] | [8] | [9] | [10] | [11] | [12] | [13] | [14] | [15] | [16] | [17]

CNC(C)Cc1ccc2c(c1)OCO2 (stereo not drawn)
inactive: [1] | [2] | [3] | [4] | [5] | [19] | [6] | [7] | [8] | [9] | [10] | [11] | [12] | [13] | [14] | [15] | [16] | [17]

CN(C)[C@@H]1C(=O)C(C(N)=O)=C(O)[C@@]2(O)C(=O)C3=C(O)c4c(O)ccc(Cl)c4[C@@](C)(O)[C@H]3C[C@@H]12
inactive: [1] | [2] | [3] | [4] | [5] | [19] | [6] | [7] | [8] | [9] | [10] | [11] | [12] | [13] | [14] | [15] | [16] | [17] | [18] | [20]

COc1ccc(/C(=C/C(=O)N2CCOCC2)c2ccc(Cl)cc2)cc1OC
inactive: [1] | [2] | [3] | [4] | [5] | [6] | [7] | [8] | [9] | [10] | [11] | [12] | [13] | [14] | [15] | [16] | [17] | [18] | [20]

CN(C)CCc1c[nH]c2ccc(O)cc12
inactive: [1] | [2] | [3] | [4] | [5] | [19] | [6] | [7] | [8] | [9] | [10] | [11] | [12] | [13] | [14] | [15] | [16] | [17] | [18]

CCOC(=O)OC1=C(c2cc(C)ccc2C)C(=O)NC12CCC(OC)CC2 (stereo not drawn)
active: [1] 68.5 µM | [5] 10.9 µM | [19] 21.7 µM
inactive: [2] | [3] | [4] | [6] | [7] | [8] | [10] | [11] | [12] | [13] | [14] | [15] | [16] | [17] | [18]

Cc1ccc(OP(=O)(Oc2ccccc2)Oc2ccccc2)cc1
inactive: [1] | [2] | [3] | [4] | [6] | [7] | [8] | [9] | [10] | [11] | [12] | [13] | [14] | [15] | [16] | [17]
active: [19] 0.983 µM

Cn1cc(C2=C(c3cn(C4CCN(Cc5ccccn5)CC4)c4ccccc34)C(=O)NC2=O)c2ccccc21
inactive: [2] | [3] | [4] | [5] | [19] | [6] | [7] | [8] | [9] | [10] | [11] | [12] | [13] | [14] | [15] | [16] | [17]
active: [1] 7.5 µM | [20] 1.34 µM

C1CCC2CCCCC2C1 (stereo not drawn)
inactive: [1] | [2] | [3] | [4] | [5] | [6] | [7] | [8] | [9] | [10] | [11] | [12] | [13] | [14] | [15] | [16] | [17] | [18]

c1ccc2cc3c(cc2c1)-c1cccc2cccc-3c12
active: [1] 1.7 µM | [8] 3.55 µM [fluorescent] | [15] 1.41 µM [fluorescent]
inactive: [2] | [3] | [4] | [5] | [6] | [7] | [9] | [10] | [12] | [14] | [16]

— PubChem BioAssay (Tox21)
